# Measurements taken from PubChem BioAssay AID2129 (The Scripps Research Institute Molecular Screening Center, 2009).
# The whole screen tested about 320,000 compounds, of which about 2,200 (0.69%) were called active. The sample holds actives, similar compounds and a random draw of the others, so the mix is not that of the screen.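 The calls were made as follows: active = inhibition above the mean of all tested compounds plus 3 SD, cutoff set per campaign (cut at about 30% in these data); inactive = the rest.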
# Target: Bcl-2-like protein 1 (Homo sapiens) (UniProt Q07817)
# Assay: Bcl-xL/Bim BH3 interaction blockers – biochemical, fluorescence polarization, HTS, primary screen (AID 2129);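 also: 0% = DMSO wells and 100% = unlabeled Bim-BH3 peptide competitor; inhibitors lower millipolarization by displacing the labeled peptide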
# Settings: GST-Bcl-xL / FITC-Bim BH3 peptide fluorescence polarization; at 10.9 µM; active compounds read high
# Bcl-2-like protein 1 (Homo sapiens), sequence (Q07817 whole entry, looked up): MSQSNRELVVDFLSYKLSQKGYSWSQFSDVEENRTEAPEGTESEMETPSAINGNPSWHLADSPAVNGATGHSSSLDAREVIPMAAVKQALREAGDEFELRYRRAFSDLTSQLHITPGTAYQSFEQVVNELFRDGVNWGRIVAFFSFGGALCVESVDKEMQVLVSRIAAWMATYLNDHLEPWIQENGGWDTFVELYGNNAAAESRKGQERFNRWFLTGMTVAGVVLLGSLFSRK
row,SMILES,inhibition
1,C1=C(N2CCOCC2)/C(=C/c2nc3ccccc3[nH]2)CC1,88.2% (active)
2,CC1CC(C)CN(S(=O)(=O)c2cccc3nonc23)C1 (stereo unspecified),3.55% (inactive)
3,CSc1ccc(CN(C)CC(=O)NCc2ccc(F)cc2)cc1,5.75% (inactive)
4,O=C(C1CCN(S(=O)(=O)c2ccc(Br)s2)CC1)N1CCN(C2CCCCC2)CC1,3.57% (inactive)
5,O=S(=O)(c1ccc(SCc2ccccc2)nc1)N1CCCCCC1,5.07% (inactive)
6,Cc1cccn2c(=O)c3cc(C(=O)NCC4CCCO4)c(=N)n(Cc4ccc(F)cc4)c3nc12 (stereo unspecified),0.48% (inactive)
7,Cc1ccc(S(=O)(=O)Nc2nc3ccccc3nc2N2CCc3ccccc3C2)cc1,6.46% (inactive)
8,Fc1c(F)c(C(F)(F)F)c(F)c(F)c1N1CCN(c2ccc3nnc(C(F)(F)F)n3n2)CC1,3.95% (inactive)
9,Cc1ccc(SCC(=O)c2cc(C)c(OC(=S)N(C)C)c(C)c2)cc1,-0.01% (inactive)
10,O=C(Nc1ccccc1C(=O)NCCCn1ccnc1)c1ccc(Cl)cc1Cl,9.41% (inactive)
11,Cc1cccc(Nc2nc(NCCO)nc(N3CCCC3)n2)c1,-0.55% (inactive)
12,COC1=C(N2CCOCC2)C(=O)c2ccccc2C1=O,1.64% (inactive)
13,CC1CC(C)CN(S(=O)(=O)c2cccc(C(=O)N3C(=O)c4cccc(N)c4C3=O)c2)C1 (stereo unspecified),30.5% (active)
14,Cc1coc(C)c1C(=O)CC1(O)C(=O)N(C)c2ccc(Cl)cc21 (stereo unspecified),3.68% (inactive)
15,O=C(COc1ccc(/C=N/NS(=O)(=O)c2ccccc2)cc1)NCCc1ccccc1,5.85% (inactive)
16,Cc1ccc(C2Nc3cccc4cccc(c34)N2)cc1,31.7% (active)
17,COc1ccc(Nc2cc(Cl)ccc2C(=O)O)cn1,50.8% (active)
18,CC(C)(C)OC(=O)NCCCC1=CC2=CC(=O)C(C)(OC(=O)c3ccco3)C(=O)C2=CO1 (stereo unspecified),62.9% (active)
19,COc1cc(C2/C(=C(\O)c3ccc4c(c3)CC(C)O4)C(=O)C(=O)N2Cc2ccco2)ccc1O (stereo unspecified),0.14% (inactive)
20,O=C(O)CC(c1ccccc1F)N1Cc2ccccc2C1=O (stereo unspecified),-0.17% (inactive)
21,COC(=O)/C=C(\Oc1ccccc1)C1(O)CCCCC1,1.07% (inactive)

row,SMILES,inhibition
1,Cc1ccc2nc(N3C(=O)C(O)=C(C(=O)c4ccco4)C3c3cccc(O)c3)sc2c1 (stereo unspecified),2.1% (inactive)
2,O=C(C1CCC1)N1CCc2cc(S(=O)(=O)NCc3cccnc3)ccc21,1.18% (inactive)
3,COc1ccc(-c2cc(C(=O)N(C)Cc3ccccc3)c3ccccc3n2)cc1,4.34% (inactive)
4,Cc1ccc(C2(c3ccc(C)cc3)NC(=O)N(Cc3c(C)noc3C)C2=O)cc1,6.73% (inactive)
5,Cc1c(CN2CCCCC2)c(O)n(CCO)c(=O)c1C#N,21.4% (inactive)
6,O=C(NCc1ccccn1)Nc1ccc(Cl)cc1,1.5% (inactive)
7,Cc1ccc(C(=O)N/N=C/c2cccc3ccccc23)cn1,0.59% (inactive)
8,Cc1c(NC(=S)NC(=O)CCc2ccccc2)c(=O)n(-c2ccccc2)n1C,1.79% (inactive)
9,CN(C(=O)CSc1nnc(-c2ccc3c(c2)OCO3)o1)C1CCS(=O)(=O)C1 (stereo unspecified),3.5% (inactive)
10,C=CCOc1cccc(C2C(C(=O)c3ccc(C)o3)=C(O)C(=O)N2CCCn2ccnc2)c1 (stereo unspecified),0.01% (inactive)
11,O=c1cc(CO)oc(C(Nc2cccc(C(F)(F)F)c2)c2ccccn2)c1O (stereo unspecified),33.9% (active)
12,CN(C(=O)COC(=O)CCCc1c[nH]c2ccccc12)c1c(N)n(Cc2ccccc2)c(=O)[nH]c1=O,-5.75% (inactive)
13,CC(=O)C[C@@H](O)CC(=O)[C@H]1OC(=O)CCCCCCc2ccccc21,0.52% (inactive)
14,Cc1cc2oc(=O)cc(CN(C)Cc3ccc(OC(F)F)cc3)c2cc1Cl,0.69% (inactive)
15,COC(=O)c1ccc(C)c(NC(=O)C2CC(=O)N(C3CCCC(C)C3C)C2)c1 (stereo unspecified),4.61% (inactive)
16,CC(=O)N1c2ccc(S(=O)(=O)N3CCC(C(=O)NC4CCCC(C)C4C)CC3)cc2CC1C (stereo unspecified),0.13% (inactive)
17,O=C(NCc1cc(C(F)(F)F)cc(C(F)(F)F)c1)C1CC(c2cccc(F)c2)=NO1 (stereo unspecified),1.88% (inactive)
18,CC(=O)n1c(C=Nc2ccccc2)c(O)c2ccccc21,-15.2% (inactive)
19,C=C(C)C(=O)O[C@H]1C/C(C)=C\C(=O)/C=C(\C)[C@H](O)[C@@H]2OC(=O)C(=C)[C@@H]21,3.95% (inactive)
20,CCCCC1=CC2=CC(=O)C(C)(OC(=O)CC)C(=O)C2=CN1CCCOC(C)C (stereo unspecified),25.5% (inactive)
21,CC1CCN(C(=S)NC(=O)c2ccccc2Br)CC1,1.04% (inactive)

row,SMILES,inhibition
1,O=C(NCc1ccccn1)c1ccc2nc(-c3ccco3)c(-c3ccco3)nc2c1,61.7% (active)
2,Cc1c(C(=O)NC2CCCCC2)oc2ccccc12,-0.72% (inactive)
3,O=c1[nH]c(-c2ccccc2)c(-c2ccccc2)[nH]1,1.54% (inactive)
4,O=C(c1ccc(Cl)cc1)N1N=C(c2ccccn2)CC1(O)C(F)(F)F (stereo unspecified),-13% (inactive)
5,O=C(NCc1ccncc1)C1CCCN(S(=O)(=O)c2ccc(Br)cc2)C1 (stereo unspecified),9.21% (inactive)
6,Cc1cccn2c(=O)c3cc(C(=O)NCCN4CCOCC4)c(=N)n(Cc4cccnc4)c3nc12,48.6% (active)
7,Cc1ccsc1CNn1cnnc1SCc1ccccc1F,-10.8% (inactive)
8,O=C(NCCc1ccc(C(F)(F)F)cc1)c1ccc2c(c1)OCO2,2.41% (inactive)
9,NS(=O)(=O)c1ccc(NC(=O)COC(=O)c2cc3ccccc3oc2=O)cc1,3.99% (inactive)
10,CCCc1cc(=O)[nH]c(SCC(=O)c2c(N)n(CC(C)C)c(=O)n(C)c2=O)n1,-0.53% (inactive)
11,C=CCc1ccccc1OCC(=O)N/N=C/c1ccccc1OCC,0.68% (inactive)
12,CN1CCc2nc(SC(C(=O)O)c3ccccc3)c(C#N)c(-c3cccs3)c2C1 (stereo unspecified),31.4% (active)
13,Cc1ccnc(NC(=O)c2ccoc2C)c1,32.4% (active)
14,CCOC(=O)c1c(N)sc(C(C)=O)c1C,4.34% (inactive)
15,CCOC(=O)C(Cc1ccccc1)NC(=O)CCC(=O)c1ccc(OC)cc1 (stereo unspecified),6.1% (inactive)
16,CCCN1C2=C(C(=O)CCC2)C(c2ccc(O)c(Br)c2)C2=C1CCCC2=O,37.8% (active)
17,COCCNc1nnc(SCC(=O)NNC(=O)c2ccco2)s1,4.35% (inactive)
18,CCCn1c(C(C)Nc2nc(-c3ccc(C)cc3)cs2)nc2cc(Cl)c(N3CCCCC3)cc21 (stereo unspecified),4.98% (inactive)
19,CC1=C(C(=O)N(C)C)C(c2ccccc2OC(F)F)NC(=O)N1 (stereo unspecified),3.23% (inactive)
